# Experimental data from the supplement of paper PMC8728848.
# The sample as a whole holds a higher share of the strongest signals than the screen did.
# B1: ZG16p (Homo sapiens), O60844 (protein)
# chain: ARSSSYSGEYGGGGGKRFSHSGNQLDGPITALRVRVNTYYIVGLQVRYGKVWSDYVGGRNGDLEEIFLHPGESVIQVSGKYKWYLKKLLFVTDKGRYLSFGKDSGTSFNAVPLHPNTVLRFISGRSGSLIDAIGLHWDVYPSSCSRC
# Legend:
# Assay in all cases: glycan array binding signal (z-score within array); higher = stronger binding
# Settings in all cases: glycan notation: IUPAC condensed, linker removed
# [1] = biological target: 3dGal(b1-3)[Fuc(a1-4)]Glc
# Method in brief: (§1)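 Negative Z-scores can be read as non-binding. The Z-score is calculated within each array and then averaged across arrays of one protein sequence at different concentrations or buffers and across linkers. Arrays, 3228 in all, were curated from the Consortium for Functional Glycomics database and kept only where the protein sequence was available.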
# [2] = biological target: Fuc(a1-3)[3dGal(b1-4)]Glc
# Method in brief: as §1
# [3] = biological target: Fuc(a1-3)[Gal(b1-4)]GlcNAc(b1-3)Gal(b1-4)Glc
# Method in brief: as §1
# [4] = biological target: Fuc(a1-3)[Gal6S(b1-4)]GlcNAc(b1-3)Gal(b1-4)Glc
# Method in brief: as §1
# Gal(a1-6)Glc = biological target: Gal(a1-6)Glc
# Method in brief: as §1
# Gal(b1-4)Glc = biological target: Gal(b1-4)Glc
# Method in brief: as §1
# [5] = biological target: Gal(b1-4)GlcNAc(b1-2)Man(a1-3)[Man(a1-6)]Man(b1-4)GlcNAc(b1-4)GlcNAc
# Method in brief: as §1
# [6] = biological target: Gal(b1-4)GlcNAc(b1-3)[Fuc(a1-3)[Gal(b1-4)]GlcNAc(b1-6)]Gal(b1-4)Glc
# Method in brief: as §1
# Glc(a1-3)Glc = biological target: Glc(a1-3)Glc
# Method in brief: as §1
# [7] = biological target: Glc(a1-4)Glc(a1-4)Glc(a1-4)Glc(a1-4)Glc(a1-4)Glc(a1-4)Glc(a1-4)Glc
# Method in brief: as §1
# [8] = biological target: Glc(a1-4)Glc(a1-4)Glc(a1-4)Glc(a1-4)Glc(a1-4)Glc(a1-4)Glc(a1-4)Glc(a1-4)Glc(a1-4)Glc
# Method in brief: as §1
# [9] = biological target: Glc(a1-4)Glc(a1-4)Glc(a1-4)Glc(a1-4)Glc(a1-4)Glc(a1-4)Glc(a1-4)Glc(a1-4)Glc(a1-4)Glc(a1-4)Glc(a1-4)Glc
# Method in brief: as §1
# [10] = biological target: Glc(a1-4)Glc(a1-4)Glc(a1-4)Glc(a1-4)Glc(a1-4)Glc(a1-4)Glc(a1-4)Glc(a1-4)Glc(a1-4)Glc(a1-4)Glc(a1-4)Glc(a1-4)Glc
# Method in brief: as §1
# Glc(a1-6)Glc(a1-6)Glc = biological target: Glc(a1-6)Glc(a1-6)Glc
# Method in brief: as §1
# [11] = biological target: Glc(b1-3)Glc(b1-3)Glc(b1-3)Glc
# Method in brief: as §1
# Glc(b1-6)Glc = biological target: Glc(b1-6)Glc
# Method in brief: as §1
# GlcA(b1-3)Gal(b1-4)Glc = biological target: GlcA(b1-3)Gal(b1-4)Glc
# Method in brief: as §1
# [12] = biological target: GlcNAc(b1-2)[GlcNAc(b1-4)]Man(a1-3)[GlcNAc(b1-2)[GlcNAc(b1-4)][GlcNAc(b1-6)]Man(a1-6)][GlcNAc(b1-4)]Man(b1-4)GlcNAc(b1-4)GlcNAc
# Method in brief: as §1
# [13] = biological target: GlcNAc(b1-3)[GlcNAc(b1-6)]Gal
# Method in brief: as §1
# [14] = biological target: GlcNAc(b1-4)GlcNAc(b1-4)GlcNAc(b1-4)GlcNAc(b1-4)GlcNAc(b1-4)GlcNAc
# Method in brief: as §1
# [15] = biological target: Kdn(a2-3)Gal(b1-3)GlcNAc(b1-3)Gal(b1-4)Glc
# Method in brief: as §1
# [16] = biological target: Kdn(a2-3)Gal(b1-4)[Fuc(a1-3)]GlcNAc(b1-3)Gal
# Method in brief: as §1
# Man(a1-3)Man = biological target: Man(a1-3)Man
# Method in brief: as §1
# Man(a1-3)Man(b1-4)GlcNAc = biological target: Man(a1-3)Man(b1-4)GlcNAc
# Method in brief: as §1
# [17] = biological target: Man(b1-4)Man(b1-4)Man(b1-4)Man(b1-4)Man(b1-4)Man
# Method in brief: as §1
# [18] = biological target: Neu5Ac(a2-3)Gal(b1-3)GlcNAc(b1-3)[Fuc(a1-3)[Gal(b1-4)]GlcNAc(b1-6)]Gal(b1-4)Glc
# Method in brief: as §1
# Neu5Ac(a2-3)Gal(b1-4)Glc = biological target: Neu5Ac(a2-3)Gal(b1-4)Glc
# Method in brief: as §1
# [19] = biological target: Neu5Ac(a2-3)Gal(b1-4)[Fuc(a1-3)]GlcNAc(b1-6)Gal(b1-4)Glc
# Method in brief: as §1
# [20] = biological target: Neu5Ac(a2-3)Gal6S(b1-4)[Fuc(a1-3)]GlcNAc(b1-3)Gal(b1-4)Glc
# Method in brief: as §1
# [21] = biological target: Neu5Ac(a2-6)Gal(b1-3)GlcNAc(b1-3)[Fuc(a1-3)[Gal(b1-4)]GlcNAc(b1-6)]Gal(b1-4)Glc
# Method in brief: as §1
# [22] = biological target: Neu5Ac(a2-8)Neu5Ac(a2-8)Neu5Ac(a2-3)Gal(b1-4)Glc
# Method in brief: as §1
# [23] = biological target: Neu5Ac9Me(a2-3)Gal(b1-4)Glc
# Method in brief: as §1
# [24] = biological target: Neu5Gc(a2-6)Gal(b1-4)GlcNAc(b1-2)Man(a1-3)[Neu5Gc(a2-6)Gal(b1-4)GlcNAc(b1-2)Man(a1-6)]Man(b1-4)GlcNAc(b1-4)GlcNAc
# Method in brief: as §1
# [25] = biological target: Xyl(b1-2)[Man(a1-3)][Man(a1-6)]Man(b1-4)GlcNAc(b1-4)[Fuc(a1-3)]GlcNAc
# Method in brief: as §1
binder,measurement,setting,value
B1,glycan array binding signal (z-score),[1],-0.327
same,glycan array binding signal (z-score),[2],-0.025
same,glycan array binding signal (z-score),[3],-0.178
same,glycan array binding signal (z-score),[4],-0.328
same,glycan array binding signal (z-score),Gal(a1-6)Glc,-0.272
same,glycan array binding signal (z-score),Gal(b1-4)Glc,-0.133
same,glycan array binding signal (z-score),[5],-0.273
same,glycan array binding signal (z-score),[6],-0.328
same,glycan array binding signal (z-score),Glc(a1-3)Glc,2.88
same,glycan array binding signal (z-score),[7],1.93
same,glycan array binding signal (z-score),[8],1.95
same,glycan array binding signal (z-score),[9],4.4
same,glycan array binding signal (z-score),[10],2.82
same,glycan array binding signal (z-score),Glc(a1-6)Glc(a1-6)Glc,0.475
same,glycan array binding signal (z-score),[11],0.797
same,glycan array binding signal (z-score),Glc(b1-6)Glc,2.7
same,glycan array binding signal (z-score),GlcA(b1-3)Gal(b1-4)Glc,-0.328
same,glycan array binding signal (z-score),[12],-0.42
same,glycan array binding signal (z-score),[13],0.435
same,glycan array binding signal (z-score),[14],-0.328
same,glycan array binding signal (z-score),[15],-0.328
same,glycan array binding signal (z-score),[16],-0.328
same,glycan array binding signal (z-score),Man(a1-3)Man,2.78
same,glycan array binding signal (z-score),Man(a1-3)Man(b1-4)GlcNAc,2.31
same,glycan array binding signal (z-score),[17],-0.328
same,glycan array binding signal (z-score),[18],-0.328
same,glycan array binding signal (z-score),Neu5Ac(a2-3)Gal(b1-4)Glc,-0.276
same,glycan array binding signal (z-score),[19],-0.328
same,glycan array binding signal (z-score),[20],-0.328
same,glycan array binding signal (z-score),[21],-0.328
same,glycan array binding signal (z-score),[22],-0.328
same,glycan array binding signal (z-score),[23],-0.328
same,glycan array binding signal (z-score),[24],-0.282
same,glycan array binding signal (z-score),[25],-0.369
